PubChem BioAssay AID488908 (National Center for Advancing Translational Sciences (NCATS), 2010)
Records with an inconclusive call do not appear. Active and inactive are the calls of the source. Calls come from the whole dose curve; as a rule, active = well fitted inhibition curve with a large enough effect; inconclusive = small, poorly fitted or top-dose-only effect; inactive = flat fitted curve, though single readings scatter.

Test: Secondary Assay for lipid storage modulators: Cytotoxcity for probe SAR
Details: Drosophila S3 cells viability, CellTiter-Glo luminescence, 24 h, with oleic acid added (1 µL, 400 µM); series mostly up to 46.1 µM; activity change, negative = cytotoxicity: at the top concentration
How it was run: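 Drosophila S3 embryonic cells, 5,000/well, exposed to compound at several concentrations with 400 uM oleic acid stock added, 24 h at 24 degrees C; viability by CellTiter-Glo luminescence.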

| Structure (SMILES) | activity change, negative = cytotoxicity | Potency |
| --- | --- | --- |
| COc1ccc(Cl)cc1NC(=S)N1CCN(c2ccccc2F)CC1 | -6.35% (inactive) |  |
| CCOc1ccc(CCNC(=O)c2ccc(C3(C(F)(F)F)N=N3)cc2)cc1OCC | -8.66% (inactive) |  |
| O=C(CSc1nnc(NCc2ccccc2)s1)Nc1nc(-c2cccc(Br)c2)cs1 | -15.8% (inactive) |  |
| O=C(NC1CCCc2c1cnn2-c1ccc(F)cc1F)c1cnon1 (stereo unspecified) | -12.7% (inactive) |  |
| COc1ccc(-c2csc(NC(=O)CSc3nnc(NC4CC4)s3)n2)cc1OC | -10.9% (inactive) |  |
| O=C(NC1CCCc2c1cnn2-c1ccc(F)cc1F)c1ccccc1 (stereo unspecified) |  | 5.6 µM (active) |
| O=C(Cc1cccs1)Nc1nc(-c2ccc(F)cc2)cs1 | -25.4% (inactive) |  |
| Cc1csc(NC(=O)CSc2ncc(-c3ccccc3)n2Cc2ccco2)n1 | -14.8% (inactive) |  |
| CCOc1ccc(CCNC(=O)c2csc(Br)n2)cc1OCC | -18.6% [at 30.7 µM] (inactive) |  |
| COc1nc(-c2ccc3c(c2)OCO3)n(-c2ccc(NC(=O)CSc3ccccc3)cc2)n1 | -7.25% (inactive) |  |
| CCn1c(C(=O)NCCc2ccc(OC)c(OC)c2)cc2sccc21 | -23.9% (inactive) |  |
